Source: PubChem BioAssay AID1159580 (chemical genetic matrix, 2015)
Values joined by “and” are separate entries in the source; they are usually repeats but may differ in a detail not shown here. Identical values can stand only once. In all, about 5,500 compounds went through this assay and about 2,000 (36%) were called active. About 18% were inconclusive and are not listed. Rule as the data show it: active = normalized growth mostly below about 0.91 (no sharp cut-off); inconclusive = no clear call, values can overlap the other calls; inactive = mostly above about 0.92. This is one part of the list.

Test: chemical genetic growth profiling, strain panel (AID 1159580);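 also: tested at 20 µM; growth read once vehicle control cultures reached saturation at 30 °C; 1 = growth at the plate median or of vehicle wells; lower values mean less growth of the strain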
Details: S. cerevisiae deletion strains, growth OD

Measured: normalized growth

OCCN(CCO)c1nc(N2CCCCC2)c2nc(N(CCO)CCO)nc(N3CCCCC3)c2n1
inactive: locus YJR066W, strain TOR1, hits give low values 0.982 | locus YJR075W, strain HOC1, hits give low values 0.997 | locus YKL009W, strain mrt4, hits give low values 0.998 | locus YKL068W, hits give low values 1 | locus YKL085W, strain MDH1 (second series), hits give low values 1.01 | locus YKL085W, strain MDH1, hits give low values 1.01 | locus YKL160W, strain elf1, hits give low values 1.04 | locus YKL190W, strain CNB1, hits give low values 1.01 | locus YKR001C, strain vps1, hits give low values 1.02 | locus YKR026C, strain gcn3, hits give low values 0.991 | locus YLL001W, strain dnm1, hits give low values 1 | locus YLL026W, hits give low values 0.99 | locus YLL041C, strain sdh2, hits give low values 0.969 | locus YLR027C, strain aat2, hits give low values 0.986 | locus YLR039C, strain RIC1, hits give low values 1.06 | locus YLR058C, strain SHM2, hits give low values 1.01 | locus YLR102C, strain apc9, hits give low values 0.987 | locus YLR113W, strain HOG1, hits give low values 0.999 | locus YLR221C, strain rsa3, hits give low values 1.02 | locus YLR258W, strain gsy2, hits give low values 0.997 | locus YLR262C, strain YPT6 (second series), hits give low values 1.02 | locus YLR262C, strain YPT6, hits give low values 0.994 | locus YLR268W, strain sec22, hits give low values 1.01 | locus YLR320W, strain mms22, hits give low values 1.04 | locus YLR330W, strain CHS5, hits give low values 1.01 | locus YLR342W, strain FKS1 (second series), hits give low values 1.02 | locus YLR342W, strain FKS1, hits give low values 0.99 | locus YLR357W, strain rsc2, hits give low values 0.985 | locus YLR370C, strain arc18, hits give low values 0.999 | locus YLR371W, strain rom2, hits give low values 0.996 | locus YLR384C, strain iki3, hits give low values 0.994 | locus YLR418C, strain cdc73, hits give low values 0.976 | locus YML016C, strain PPZ1, hits give low values 1.01 | locus YML032C, strain rad52, hits give low values 0.988 | locus YML120C, strain ndi1, hits give low values 1.02 | locus YML124C, strain tub3, hits give low values 0.995 | locus YMR058W, strain fet3, hits give low values 0.968 | locus YMR078C, strain ctf18, hits give low values 0.994 | locus YMR125W, strain sto1, hits give low values 0.992 | locus YMR129W, hits give low values 0.983 | locus YMR205C, strain PFK2, hits give low values 1.01 | locus YMR223W, strain ubp8, hits give low values 0.997 | locus YMR231W, strain pep5, hits give low values 0.989 | locus YMR307W, strain GAS1, hits give low values 1.02 and 0.989 | locus YNL067W, strain RPL9B, hits give low values 1 | locus YNL071W, strain lat1, hits give low values 0.98 | locus YNL128W, strain TEP1, hits give low values 0.995 | locus YNL153C, strain GIM3, hits give low values 0.968 | locus YNL175C, strain NOP13, hits give low values 0.993 | locus YNL183C, strain NPR1, hits give low values 0.956 | locus YNL197C, strain WHI3, hits give low values 0.988 | locus YNL209W, strain ssb2, hits give low values 0.993 | locus YNL224C, strain SQS1, hits give low values 0.999 | locus YNL233W, strain BNI4, hits give low values 0.982 | locus YNL248C, strain rpa49, hits give low values 0.973 | locus YNL250W, strain rad50, hits give low values 1.01 | locus YNL271C, strain bni1, hits give low values 0.998 | locus YNL298W, strain CLA4, hits give low values 0.991 | locus YNL307C, strain MCK1, hits give low values 0.997 | locus YNL322C, strain KRE1 (second series), hits give low values 0.988 | locus YNL322C, strain KRE1, hits give low values 1.02 | locus YNR049C, strain mso1, hits give low values 0.984 | locus YNR052C, strain pop2, hits give low values 1 | locus YOL012C, strain htz1 2.13 | locus YOL147C, strain pex11, hits give low values 1 | locus YOR001W, strain rrp6, hits give low values 0.928 | locus YOR061W, strain CKA2, hits give low values 1.02 | locus YOR069W, strain VPS5, hits give low values 1.01 | locus YOR070C, strain gyp1, hits give low values 0.996 | locus YOR080W, strain dia2, hits give low values 0.986 | locus YOR083W, strain WHI5 (second series), hits give low values 0.981 | locus YOR106W, strain vam3, hits give low values 1.01 | locus YOR136W, strain idh2, hits give low values 1 | locus YOR144C, strain elg1, hits give low values 0.999 | locus YOR184W, strain ser1, hits give low values 0.997 | locus YOR231W, strain MKK1, hits give low values 1.02 | locus YOR265W, strain rbl2, hits give low values 0.997 | locus YOR270C, strain vph1, hits give low values 0.948 | locus YOR290C, strain snf2, hits give low values 0.931 | locus YOR316C, strain cot1, hits give low values 0.999 | locus YPL051W, strain arl3, hits give low values 1.05 | locus YPL055C, strain LGE1, hits give low values 0.996 and 1.03 | locus YPL078C, strain atp4, hits give low values 1 | locus YPL106C, strain sse1, hits give low values 1.01 | locus YPL240C, strain hsp82, hits give low values 0.99 | locus YPL241C, strain CIN2, hits give low values 1 | locus YPL256C, strain CLN2, hits give low values 1 | locus YPR119W, strain clb2, hits give low values 0.994 | locus YPR141C, strain kar3, hits give low values 0.995 | locus YPR163C, strain tif3, hits give low values 1 | locus YPR167C, strain met16, hits give low values 0.996 | strain wtn01, hits give low values 0.994
active: locus YKR091W, strain srl3, hits give low values 0.551 | locus YOR083W, strain WHI5, hits give low values 0.233
